Results filed as inconclusive are left out. A number with no mark means an inactive call. Activity calls are given as the source filed them.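 Rule for the calls: active = inhibitors giving a complete concentration-response curve with high efficacy; inconclusive = inhibitors giving only a partial curve with partial efficacy; inactive = the rest.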
Each compound was assayed against Lysosomal acid glucosylceramidase (Homo sapiens) (UniProt P04062) (assay: Confirmation Concentration-Response Assay for Glucocerebrosidase Inhibitors). Details: purified GBA, resorufin glucoside fluorescence, 20 min; series mostly up to 63.5 µM; inhibition: at the top concentration.
Sequence of Lysosomal acid glucosylceramidase (Homo sapiens) (P04062 whole entry, looked up): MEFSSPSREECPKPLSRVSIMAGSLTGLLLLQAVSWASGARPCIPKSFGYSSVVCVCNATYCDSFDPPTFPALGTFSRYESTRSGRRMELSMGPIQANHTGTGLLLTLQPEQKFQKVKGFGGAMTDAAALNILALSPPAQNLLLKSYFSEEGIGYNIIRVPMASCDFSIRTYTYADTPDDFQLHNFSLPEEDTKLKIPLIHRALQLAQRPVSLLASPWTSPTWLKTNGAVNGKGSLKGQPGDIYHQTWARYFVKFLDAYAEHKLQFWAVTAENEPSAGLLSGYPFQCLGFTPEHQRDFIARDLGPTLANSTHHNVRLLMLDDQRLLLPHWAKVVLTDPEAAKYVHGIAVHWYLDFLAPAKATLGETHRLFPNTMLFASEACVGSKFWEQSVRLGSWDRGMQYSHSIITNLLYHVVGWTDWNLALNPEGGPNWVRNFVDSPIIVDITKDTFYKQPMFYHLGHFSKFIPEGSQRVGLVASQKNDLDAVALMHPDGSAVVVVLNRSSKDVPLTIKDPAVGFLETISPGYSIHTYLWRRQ
Text: NCGC Assay Overview: NIH Molecular Libraries Screening Centers Network [MLSCN] NIH Chemical Genomics Center [NCGC] MLSCN Grant: XO1-MH078932-01 Beta-glucocerebrosidase catalyzes the hydrolysis of beta-glucocerebroside to glucose and ceramide. The inherited deficiency of beta-glucocerebrosidase results in Gaucher disease, which is characterized by a wide variety of symptoms including hepatosplenomegaly, anemia, thrombocytopenia, bony lesions and bone marrow infiltration with characteristic storage cells, known as Gaucher cells. There are also forms of the disorder affecting the central nervous system. Patients with the same genotypes can manifest with diverse clinical presentations and it is believed that improper folding and trafficking of beta-glucocerbrosidase may contribute to the phenotypes observed. Low molecular weight molecules, acting as chaperones, may potentially restore trafficking of misfolded beta-glucocerebrosidase from the endoplasmic reticulum to the lysosomes, thereby enhancing functional lysosomal beta-glucocerebrosidase activity. Using normal beta-glucocerebrosidase, an assay was developed to screen for small molecule inhibitors that could potentially act as molecular chaperones on the mutant forms [developed with NIH investigator Dr. Ellen Sidransky's laboratory]. A pro-fluorescent substrate was chosen for a screen against a small molecule library. The beta-glucocerebrosidase assay used Resorufin beta-D-Glucopyranoside (Marker Gene Technology Inc.), generating a red fluorescent product. The Km for the Resorufin beta-D-Glucopyranoside was determined to be 71.2 uM. The IC50 values of Conduritol B Epoxide, a known glucocerebrosidase inhibitor, was determined to be 87.5 uM. All compounds were screened in a titration series resulting in AC50s (e.g., IC50s or EC50s). To confirm activity from the original screen, samples were reacquired from MLSCN and also synthesized in-house, and re-screened against the original assay at a higher density of titration points.
NCGC Assay Protocol Summary: Both enzyme and substrate were diluted in buffer composed of 50mM citric acid/KH2PO4, 10mM sodium taurocholate and 0.01% tween-20 at pH 5.9. The final concentration of the enzyme was 0.2 nM in both assays. The compound library was titrated in 7 to 15 concentrations for the primary screens with a final concentration ranging from 0.6 nM to 50 uM. This particular assay protocol was performed in 1536-well plate format as follows: Red fluorescence substrate assay: 2 uL enzyme 23 nL compound 1 uL substrate (final concentration of 30 uM) Incubate at room temperature (RT) for 20 minutes Read the plate in Viewlux plate reader (Ex=548(7) and Em=600(10)).
In the case of `Cc1cc(N2CCOCC2)nc2ccc(NC(=O)C3CCC(C)CC3)cc12` (stereo unspecified), the Potency is reported as 66 nM (active).
With `Cc1cc(N2CCOCC2)nc2ccc(NC(=O)C3CC3)cc12` the Potency was 193 nM (active).
In the case of `Cc1cc(N2CCN(c3ncccn3)CC2)nc2ccc(NC(=O)C3CCC(C)CC3)cc12` (stereo unspecified), the Potency is reported as 1890 nM (active).
For `CCN(CC)c1cc(C)c2cc(NC(=O)C3CCC(C)CC3)ccc2n1` (stereo unspecified), the Potency was 940 nM (active).
In the case of `CCCC1CCC(C(=O)Nc2ccc3nc(N4CCOCC4)cc(C)c3c2)CC1` (stereo unspecified), the Potency is reported as 104 nM (active).
`Cc1cc(N2CCCCC2)nc2ccc(NC(=O)C3CCC(C)CC3)cc12` (stereo unspecified) was tested, and the Potency was 339 nM (active).
With `Cc1cc(N2CCC(C)CC2)nc2ccc(NC(=O)C3CCC(C)CC3)cc12` (stereo unspecified) the Potency was 164 nM (active).
In the case of `CC(C)(C)Oc1ccccc1Nc1nc(NCCO)nc(N2CCCC2)n1`, the Potency is reported as 21.5 nM (active).
`Cc1ccc(S(=O)(=O)Nc2ccc(C(=O)Nc3cc(C)on3)cc2)cc1` was tested, and the Potency was 90.7 nM (active).
In the case of `O=C(Nc1nccs1)c1ccc(NS(=O)(=O)c2ccc(Cl)cc2)cc1`, the Potency is reported as 1250 nM (active).
In the case of `Cc1cc(Nc2cccc(Cl)c2)nc2ccc(NC(=O)C3CCC(C)CC3)cc12` (stereo unspecified), the “inhibition” value is reported as 27%.
